Data: the antibiotic and cytotoxicity screens of Wong et al. (2023)
Hit rate of the full screen: of about 39,000 compounds, about 3,300 (8.5%) were called active. The list comes from a sample in which actives are over-represented; it also holds similar structures and randomly drawn compounds.

test system: HepG2; experiment: cytotoxicity call (relative viability < 0.9); settings: 10 µM

Row | SMILES | cytotoxicity call
1 | C[C@@H]1CN([C@H](C)CO)C(=O)c2cc(NC(=O)CCC(F)(F)F)ccc2O[C@@H]1CN(C)Cc1ccc(Oc2ccccc2)cc1 | inactive
2 | CCCCN(CCCC)CC[C@@H](O)c1cc2c(Cl)cc(Cl)cc2c2cc(C(F)(F)F)ccc12 | inactive
3 | Cc1noc(C)c1NC(=O)N(C)C[C@H]1OCCCC[C@@H](C)Oc2ccc(NC(=O)NC3CCCCC3)cc2C(=O)N([C@@H](C)CO)C[C@H]1C | inactive
4 | CCCCCOc1ccc(-c2ccc(-c3ccc(C(=O)N[C@H]4C[C@@H](O)[C@@H](O)NC(=O)[C@@H]5[C@@H](O)[C@@H](C)CN5C(=O)[C@H]([C@@H](C)O)NC(=O)[C@H]([C@H](O)[C@@H](O)c5ccc(O)cc5)NC(=O)[C@@H]5C[C@@H](O)CN5C(=O)[C@H]([C@@H](C)O)NC4=O)cc3)cc2)cc1 | active
5 | C[C@@H]1CCCCO[C@@H](CN(C)CC2CCCCC2)[C@H](C)CN([C@H](C)CO)C(=O)c2cc(NC(=O)Nc3ccccc3)ccc2O1 | active
6 | Cc1noc(C)c1S(=O)(=O)N(C)C[C@@H]1Oc2ccc(NC(=O)CCCN(C)C)cc2CC(=O)N([C@@H](C)CO)C[C@H]1C | inactive
7 | COc1ccc2c3c([nH]c2c1)[C@H](CO)N(C[C@]13CCN(CC1)C(=O)Nc1ccc(cc1)F)C(=O)c1ccc(cc1)F | inactive
8 | C[C@H]1CCCCO[C@H](CN(C)S(=O)(=O)c2cccs2)[C@@H](C)CN([C@@H](C)CO)C(=O)c2cc(NC(=O)Nc3ccc(C(F)(F)F)cc3)ccc2O1 | inactive
9 | C[C@H]1CN([C@@H](C)CO)C(=O)Cc2cc(NC(=O)Nc3ccc(C(F)(F)F)cc3)ccc2O[C@H]1CN(C)Cc1ccc2c(c1)OCO2 | inactive
10 | COc1cc(/C=C/C(=O)C2=C(NCCc3ccccc3)S[C@H](c3ccc(O)c(OC)c3)CC2=O)ccc1O | inactive
11 | COc1ccc(NC(=O)Nc2ccc3c(c2)CC(=O)N([C@H](C)CO)C[C@H](C)[C@@H](CN(C)CC2CCCCC2)O3)cc1 | inactive
12 | C[C@@H]1CCCCO[C@H](CN(C)Cc2ccccc2)[C@H](C)CN([C@@H](C)CO)C(=O)c2cc(NC(=O)CCC(F)(F)F)ccc2O1 | inactive
13 | CC(=O)N(C)C[C@H]1Oc2ncc(C#C[C@@H](C)O)cc2C(=O)N([C@@H](C)CO)C[C@H]1C | inactive
14 | C[C@@H]1CN([C@@H](C)CO)C(=O)c2cc(NS(=O)(=O)c3cccs3)ccc2O[C@@H]1CN(C)S(=O)(=O)c1cccs1 | inactive
15 | Cc1noc(C)c1S(=O)(=O)N(C)C[C@H]1Oc2ccc(NC(=O)CCCN(C)C)cc2C(=O)N([C@H](C)CO)C[C@@H]1C | inactive
16 | C[C@@H]1CCCCO[C@@H](CN(C)S(=O)(=O)c2ccc(Cl)cc2)[C@@H](C)CN([C@H](C)CO)C(=O)c2cc(NS(=O)(=O)c3ccccc3)ccc2O1 | inactive
17 | O=C(O)CC[C@H]1CCCCN1 | inactive
18 | c1ccc2[nH]c(-c3ccncc3)nc2c1 | inactive
19 | COc1c(OCCCN2CCOCC2)ccc2c1N=C(NC(=O)c1cnc(N)nc1)N1CCN=C21 | inactive
20 | COc1ccc(S(=O)(=O)N(C)C[C@@H]2Oc3cc(C#CC4CCCC4)ccc3S(=O)(=O)N([C@H](C)CO)C[C@@H]2C)cc1 | inactive

Row | SMILES | cytotoxicity call
21 | CC[C@@H](C)[C@H]1O[C@@]2(CC[C@@H]1C)C[C@H]1C[C@@H](CC=C(C)[C@@H](O[C@H]3C[C@@H](OC)[C@@H](O[C@H]4C[C@@H](OC)[C@@H](O)[C@@H](C)O4)[C@@H](C)O3)[C@@H](C)C=CC=C3CO[C@H]4[C@@H](O)C(C)=C[C@@H](C(=O)O1)[C@]34O)O2.CO[C@H]1C[C@@H](O[C@@H]2[C@@H](OC)C[C@@H](O[C@@H]3C(C)=CC[C@@H]4C[C@@H](C[C@@]5(CC[C@@H](C)[C@H](C(C)C)O5)O4)OC(=O)[C@@H]4C=C(C)[C@H](O)[C@@H]5OCC(=CC=C[C@@H]3C)[C@@]45O)O[C@@H]2C)O[C@@H](C)[C@@H]1O | active
22 | COc1cc2c(cc1OC)CN(C[C@H]1C[C@H](c3ccccc3)O[C@H](c3ccc(NC(=O)CCCCCCC(=O)NO)cc3)O1)CC2 | active
23 | COC1=C(OC)C(=O)C(C/C=C(\C)CC/C=C(\C)CC/C=C(\C)CC/C=C(/C)CC/C=C(\C)CC/C=C(\C)CC/C=C(\C)CC/C=C(\C)CC/C=C(\C)CCC=C(C)C)=C(C)C1=O | inactive
24 | CC1=NNC(=O)CC1 | inactive
25 | C[C@@H]1CN([C@@H](C)CO)S(=O)(=O)c2ccc(C#Cc3ccc(F)cc3)cc2O[C@H]1CN(C)C(=O)CN(C)C | inactive
26 | CN(C)CC#Cc1ccc([C@@H]2[C@@H](CO)N3CCCCN(C(=O)CN(C)C)C[C@@H]23)cc1 | inactive
27 | Nc1nc(=O)c2c([nH]1)NCC(CNc1ccc(C(=O)NC(CCC(=O)O)C(=O)O)cc1)=N2 (centres undefined) | inactive
28 | C[C@H]1CCCCO[C@H](CN(C)Cc2ccncc2)[C@@H](C)CN([C@@H](C)CO)C(=O)c2cc(NC(=O)Nc3ccc(C(F)(F)F)cc3)ccc2O1 | active
29 | COC(=O)[C@H](Cc1ccccc1)N1C[C@](C)(OC(C)C)O[C@@H](CCn2cc(COc3ccccc3/C=C(C)/C=C/C(=O)NO)nn2)[C@@H]1/C=C/C1CC1 | inactive
30 | CO[C@H]1CCN(C(=O)CN(C)C)[C@@H]2CCO[C@@H]12 | inactive
31 | COc1ccc([Si](C)(C)[C@H]2[C@H](CCO)O[C@@]3(C(=O)N(Cc4ccccc4)c4ccc(N(C=O)c5ccccc5)cc43)[C@@H]2C)cc1 | active
32 | C[C@H]1CN([C@@H](C)CO)C(=O)Cc2cc(NC(=O)C3CCCCC3)ccc2O[C@H]1CN(C)Cc1ccc(Oc2ccccc2)cc1 | active
33 | Cc1ccc(S(=O)(=O)N(C)C[C@H]2OCCCC[C@H](C)Oc3ccc(NC(=O)Cc4ccccc4)cc3C(=O)N([C@@H](C)CO)C[C@@H]2C)cc1 | active
34 | COC(=O)[C@@]12OC[C@]34[C@H]([C@@H](O)[C@@H]1O)[C@@]1(C)CC(=O)C(=O)[C@H](C)[C@@H]1C[C@H]3OC(=O)[C@H](OC(=O)/C=C(\C)C(C)C)[C@@H]24 | active
35 | COCC(=O)Nc1ccc2c(c1)C(=O)N(C)C[C@@H](OC)[C@H](C)CN(Cc1ccccc1OC)[C@H](C)CO2 | inactive
36 | COCC#Cc1ccc2c(c1)O[C@H](CN(C)C(=O)Nc1ccccc1F)[C@H](C)CN([C@H](C)CO)S2(=O)=O | inactive
37 | C[C@H]1CN([C@@H](C)CO)C(=O)c2cc(NC(=O)Cc3ccccc3)ccc2O[C@@H]1CN(C)Cc1ccc(Cl)c(Cl)c1 | inactive
38 | C[C@H]1CN([C@@H](C)CO)C(=O)c2cc(NS(=O)(=O)c3ccc(Cl)cc3)ccc2O[C@H]1CN(C)Cc1ccc(C(=O)Nc2ccccc2N)cc1 | inactive
39 | Cc1noc(C)c1S(=O)(=O)Nc1ccc2c(c1)C(=O)N([C@H](C)CO)C[C@@H](C)[C@@H](CN(C)C(=O)Nc1ccc(F)cc1)OCCCC[C@@H](C)O2 | inactive
40 | CO[C@@H](C(=O)N(C)C[C@@H]1OCc2ccccc2-c2c(n(C)c3ccccc23)C(=O)N([C@H](C)CO)C[C@@H]1C)c1ccccc1 | inactive

Row | SMILES | cytotoxicity call
41 | C[C@@H]1CN([C@@H](C)CO)C(=O)c2cccc(NS(=O)(=O)c3ccc(Cl)cc3)c2O[C@@H]1CN(C)Cc1ccc(C(=O)Nc2ccccc2N)cc1 | active
42 | Cc1noc(C)c1S(=O)(=O)Nc1ccc2c(c1)C(=O)N([C@@H](C)CO)C[C@H](C)[C@H](CN(C)C(=O)Nc1ccc(C(F)(F)F)cc1)OCCCC[C@H](C)O2 | inactive
43 | C[C@@H]1CCCCO[C@H](CN(C)Cc2ccc3c(c2)OCO3)[C@@H](C)CN([C@@H](C)CO)C(=O)c2cc(NC(=O)Nc3ccc(C(F)(F)F)cc3)ccc2O1 | active
44 | C[C@@H]1CN([C@H](C)CO)C(=O)c2cc(NC(=O)Cc3ccccc3)ccc2O[C@@H](C)CCCCO[C@@H]1CN(C)Cc1ccc(C(F)(F)F)cc1 | inactive
45 | Cc1noc(C)c1NC(=O)N(C)C[C@@H]1Oc2ccc(NC(=O)c3ccncc3)cc2CC(=O)N([C@H](C)CO)C[C@@H]1C | inactive
46 | Cc1ccc(S(=O)(=O)Nc2ccc3c(c2)C(=O)N([C@H](C)CO)C[C@H](C)[C@@H](CN(C)Cc2ccc(Oc4ccccc4)cc2)O3)cc1 | inactive
47 | COc1ccc(CN(C)C[C@@H]2OCCCC[C@@H](C)Oc3ccc(NC(=O)CCCCCC(=O)Nc4ccccc4N)cc3C(=O)N([C@H](C)CO)C[C@@H]2C)cc1 | inactive
48 | C[C@H]1CN([C@@H](C)CO)S(=O)(=O)c2ccc(C#Cc3ccccc3F)cc2O[C@@H]1CN(C)C(=O)c1ccc2c(c1)OCO2 | inactive
49 | C[C@@H]1CN([C@H](C)CO)C(=O)c2cc(NS(=O)(=O)c3ccc(Cl)cc3)ccc2O[C@@H](C)CCCCO[C@@H]1CN(C)C(=O)Cc1ccccc1 | active
50 | O=C(N[C@@H](c1ccc(-c2ccccc2)cc1)c1cnccn1)C1CCN(Cc2cccc(C(F)(F)F)c2)CC1 | inactive
51 | C[C@H](CO)N1C[C@H](C)[C@H](CN(C)C(=O)NC2CCCCC2)OCc2ccccc2-c2c(n(C)c3ccccc23)C1=O | active
52 | COc1ccccc1S(=O)(=O)N[C@@H]1CC[C@@H](CCNC(=O)C2CC2)O[C@H]1CO | inactive
53 | C[C@H]1CN([C@@H](C)CO)C(=O)c2cc(NC(=O)Cc3cn(C)c4ccccc34)ccc2O[C@@H]1CN(C)Cc1ccc(-c2ccccc2)cc1 | active
54 | CC(C)[Si](C#CCCc1ccccc1)(O[C@H](c1ccccc1)c1cn(Cc2ccccc2)nn1)C(C)C | inactive
55 | C[C@@H]1CN([C@@H](C)CO)S(=O)(=O)c2ccc(-c3ccncc3)cc2O[C@@H]1CN(C)Cc1ccc(Oc2ccccc2)cc1 | inactive
56 | CON=C(C(=O)NC1C(=O)N2C(C(=O)O)=C(C[N+]3(C)CCCC3)CSC12)c1csc(N)n1.[Cl-] (centres undefined) | inactive
57 | C[C@@H]1CN([C@@H](C)CO)C(=O)c2c(c3ccccc3n2C)-c2ccccc2CO[C@@H]1CN(C)C(=O)[C@H](C)c1ccccc1 | inactive
58 | C[C@@H]1CCCCO[C@@H](CN(C)C(=O)CCCN(C)C)[C@@H](C)CN([C@@H](C)CO)C(=O)c2cc(N(C)C)ccc2O1 | inactive
59 | Cc1ccc(S(=O)(=O)N(C)C[C@@H]2OCCCC[C@H](C)Oc3ccc(NC(=O)Nc4ccc(C(F)(F)F)cc4)cc3C(=O)N([C@H](C)CO)C[C@H]2C)cc1 | inactive
